The text below walks through data of PubChem BioAssay (EPA / NIEHS).

SMILES strings stand for the structures. Records with an inconclusive call do not appear. Activity calls are given as the source filed them. The calls were made as follows, unless noted: active = hit-call score of the fitted dose curve at least 0.9, where 1 is the maximum; inconclusive = response in the unintended direction; inactive = score below 0.9.

Read-out in the first experiment: solute carrier (SLC22A6), SLC22A6 (gene 9356)
Briefly: LTEA_HepaRG_SLC22A6: Life Technologies and Expression Analysis (LTEA) Assay for solute carrier (SLC22A6) using HepaRG (AID 2283653; active = hit-call score of the fitted dose curve at least 0.9, where 1 is the maximum; inactive = score below 0.9). The conditions noted are these: mRNA level, 48 h; actives raise or lower the signal. The protocol: LTEA_HepaRG is a cell based, multiplexed-readout assay that uses HepaRG, a human liver cell line, with measurements taken at 48 hours after chemical dosing on a 96-well plate.LTEA_HepaRG_SLC22A6 is one of 102 assay component(s) measured in the LTEA HepaRG cell culture assay. It is a marker of NR mediated transport.Data from the assay component LTEA_HepaRG_SLC22A6 was analyzed into 1 endpoint. This assay endpoint, LTEA_HepaRG_SLC22A6, was analyzed with bidirectional fitting relative to DMSO as the negative control and baseline of activity. Using a type of inducible reporter, measures of mRNA induction for gain or loss-of-signal activity can be used to understand regulation of transcription factor activity. To generalize the intended target to other relatable targets, this assay endpoint is annotated to the transporter intended target family, where the subfamily is organic anion transporter.
A total of 1060 chemcials from the ToxCast library were tested in eight-point concentration-response experiments. Cell culture and cytotoxicity assays were conducted at Thermo Fisher Scientific's Custom Services facility (Madison, WI). A single lot of human HepaRG cells (Thermo Fisher Scientific, Frederick, MD) was used for the cell culture experiments. 96-well format collagen type I coated plates of human HepaRG cells were prepared using established methods. Briefly, cryopreserved HepaRG cells were thawed, plated at a density of approximately 100,000 cells/well in HepaRG Thaw, Plate, and General Purpose media (HPRG770, Thermo Fisher Scientific), and incubated for 48 hours. 0.5% DMSO was selected as vehicle control to balance the requisite need of DMSO in HepaRG cultures to maintain differentiation (for example, baseline metabolism, proportions of hepatocytes vs. cholangiocytes), while enabling further hepatic receptor pathway activation (for example, PXR and CAR) in response to chemical exposure. 48 hours after plating, the culture medium was replaced with HepaRG Serum-Free Incudtion Media. Cells were exposed to each test chemical in duplicate and maintained in CO2 incubators for another 48 hours. Chemical plates were thawed to room temperature and 200x concentrations of treatment groups were prepared. 8-point conentration-reponse curves were made with the highest exposure at 100 uM, followed by half-log dilutions, all in 0.5% DMSO. […] Fluidigm's 96.96 Dynamic ArrayTM (Fluidigm, Amsterdam, the Netherlands) technology was used for gene expression analyses by quantitative reverse transcription polymerase chain reaction (qRT-PCR, performed by Quintiles/Expression Analysis, Durham, NC)89. […]
As to `CC(C)CCCCCCOC(=O)c1ccc(C(=O)OCCCCCCC(C)C)c(C(=O)OCCCCCCC(C)C)c1`, the compound was classed as inactive. In the case of `O=C(O)c1cccc(Oc2ccccc2)c1`, the outcome was inactive.

Turning to `CC(C)c1cccc(C(C)C)c1N1C(=O)c2ccc(O)cc2C1=O`, the call was inactive. Consider `C=CC(=C)CCC=C(C)C`, for which the outcome was inactive.

Tested on in the next experiment: not listed separately
Put plainly: Tanguay_ZF_120hpf_SWIM_legacy: (Legacy) Oregon State University Tanguay Lab 120 Hour Post-fertilization zebrafish Assay for Swim Bladder Malformation (AID 2283654).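 Also: swim bladder malformation in each larva scored yes or no under brightfield.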
Conditions: not given
The method, boiled down:
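Tropical 5D embryos dechorionated at 4 hpf; 1 embryo/well from 6 hpf; static, sealed, dark exposure at 28C until 120 hpf; final DMSO 0.64%; 5uM trimethyltin chloride positive control; swim bladder defect recorded yes/no; dead embryos not scored.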
With `O=C(O)c1cccc(N(Cc2cccnc2)c2ccc(OC(F)F)c(OC(F)F)c2)c1`, the result was inactive. For `CC(C)CCCCCCOC(=O)c1ccc(C(=O)OCCCCCCC(C)C)c(C(=O)OCCCCCCC(C)C)c1`, the outcome was inactive. As for `CC(C)=CCCC(C)=CC=O`, the result was inactive. Turning to `Cc1ccc(C)c(O)c1`, the compound was called inactive.

`CCOCCO`: the compound was called inactive.

`CC/C(=C\C(=N/O)C(N)=O)C(C)[N+](=O)[O-]` (stereo unspecified): the result was inactive. For `Cc1c(-c2cccnc2)c2ccccc2n1CCCCC(=O)O`, the result was inactive. On to `CCCN(C1CCN(C(=O)C2CCNCC2)CC1)[C@@H]1CCc2ccc(OC)cc2C1`, for which the call was inactive.

Turning to `O=C1OC(=O)C2C3C=CC(C3)C12` (stereo unspecified), the compound was called inactive.

With `CCC(C)(C)C(=O)O[C@H]1C[C@@H](C)C=C2C=C[C@H](C)[C@H](CC[C@@H]3C[C@@H](O)CC(=O)O3)[C@H]21`, the result was inactive. `Cc1ccc(S(=O)(=O)O)cc1C`: the call was inactive. Turning to `O=C(O)c1cccc(Oc2ccccc2)c1`, the outcome was inactive. Take `CN(C)c1ccc(N=NS(=O)(=O)O)cc1`: the compound was called inactive. On to `CC[C@H](C)C(=O)O[C@H]1C[C@@H](C)C=C2C=C[C@H](C)[C@H](CC[C@@H]3C[C@@H](O)CC(=O)O3)[C@H]21`, for which the outcome was inactive.

For the compound `CC(C)=CCC/C(C)=C/CO`, the compound was classed as inactive.

Broadly, the AC50 is the concentration giving half of the maximal activity seen. In the case of `On1ccccc1=S`, the AC50 is 61.5 nM (active). As for `CCCCCCCCCCCCc1ccccc1`, the outcome was inactive.
